Screening results from PubChem.
Pf growth 48h = Primary qHTS for delayed death inhibitors of the malarial parasite plastid, 48 hour incubation | P. falciparum luciferase growth in erythrocytes, 48 h | Potency, µM (titrated, usually from 28.7 µM), for inactives: top-dose activity change, negative = inhibition, hits mostly inhibitors | actives 5.9% (n = 310,000) | AID 504832, 2011; further: potency means the concentration at half of the fitted maximal effect; on the % scale 0 is the no-effect control and ±100 the full control effect
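Luciferase-expressing P. falciparum in infected erythrocytes (2% hematocrit, 0.1% parasitemia final) in RPMI 1640/0.5% Albumax were exposed to compound for 48 hours at 37 C, 5% CO2; growth read as luminescence.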
Shiga toxin inh = A qHTS for Small Molecule Inhibitors of Shiga Toxin | actives 9.2% (n = 290,000) | Vero cells, Shiga toxin protein synthesis inhibition reporter | AID 2315, 2010 | inhibition, % at 38.7 µM; in the data active means inhibition mostly above about 28%, no sharp cut-off; inactive means mostly below about 43%; further: 0% is about no effect
Cycloheximide cs = Cycloheximide Counterscreen for Small Molecule Inhibitors of Shiga Toxin | cell reporter, cycloheximide protein synthesis inhibition counterscreen | max response, % | actives 12% (n = 300,000); in the data active means max response mostly above about 13%, no sharp cut-off; inactive means mostly below about 14%; further: read at 38.3 µM for the half of the compounds with a filed dose; 0% is about no effect
Pf growth 96h = Primary qHTS for delayed death inhibitors of the malarial parasite plastid, 96 hour incubation | actives 6.9% (n = 320,000) | Potency, µM (highest dose often 28.7 µM), inactives show at the highest dose activity change, negative = inhibition, actives largely listed as inhibitors | P. falciparum luciferase reporter growth, 96 h | AID 504834, 2011; further: potency means the concentration at half of the fitted maximal effect; on the % scale 0 is the no-effect control and ±100 the full control effect
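Two parasite generations (96 h, 37 C, 5% CO2) of compound exposure in infected erythrocytes (0.05% parasitemia, 2% hematocrit). Luciferase-reporter P. falciparum; decreased luminescence indicates inhibited growth, aimed at apicoplast-acting delayed death.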
AMA1-RON2 inh = qHTS for Inhibitors of AMA1-RON; Towards Development of Antimalarial Drug Lead: Primary Screen; Plasmodium falciparum AMA1 (3D7) - RON2 peptide interaction; AlphaScreen AMA1-biotinylated RON2 peptide binding; Potency, µM (doses to about 58.2 µM), inactives show top-dose activity change, negative = inhibition, hits mostly inhibitors; actives 0.2% (n = 360,000);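 further: potency means the concentration at half of the fitted maximal effect; 0% = vehicle wells and -100% = peptide control; nearly all actives have a fitted effect of over 45% in size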
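AMA1 (3D7) with his tag at 25 nM final met compounds first, then biotinylated RON2 peptide at 25 nM; detection used donor plus acceptor beads, 10 µg/mL apiece, read by AlphaScreen after 30 min at room temperature.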
HCV inh = qHTS Assay for Inhibitors of Hepatitis C Virus (HCV); Huh7.5.1 HCVcc-Cre infection, luciferase reporter, 44 h; Potency, µM (doses to about 41.8 µM), for inactives: top-dose activity change, negative = inhibition, most hits filed as inhibitors; actives 3.4% (n = 340,000); AID 651820, 2012; further: potency means the concentration at half of the fitted maximal effect; on the % scale 0 is the no-effect control and ±100 the full control effect
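Reporter virus HCVcc-Cre (~0.5 moi) infects cells exposed to compound; seeding density 1,000 cells/well with 4 h settling beforehand. Luminescence, 15 sec read, taken 44 h post-infection following a 15 min RT substrate incubation.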
* = called active by the depositor; ? = inconclusive; · = no result shown; + = active, no number; [ ] = dose if it differs, or a comment. Shown are actives, neighbours in structure and some others; about 21% of the full set was active somewhere. Unless noted, the call rests on the fitted dose curve; in most records, active means well fitted curve in the direction sought with a large enough effect; inconclusive means small, poorly fitted or top-dose-only effect, or another doubt; inactive means no such curve, though single readings can be large; an effect the other way counts as inactive or inconclusive.

SMILES	Pf growth 48h	Shiga toxin inh	Cycloheximide cs	Pf growth 96h	AMA1-RON2 inh	HCV inh
Nc1ncnc2c1ncn2CCOc1ccccc1	-8.3%	-8.5	23.6	87.0%	0.2%	26.5%
COCCN(C(C)=O)c1nnc(-c2ccccn2)s1	55.2%	39.0	18.4*	·	28.0%	22.5%
Cc1cccc(NC(=O)C2CCCN(c3ncnc4c3nc3n4CCCCC3)C2)n1 (centres undefined)	?	-7.0	-3.7	?	-3.7%	-10.1%
O=c1c2ccccc2nc(COc2ccccc2)n1/N=C/c1cc([N+](=O)[O-])ccc1O	2.62µM*	12.4	7.2	?	-8.4%	25.1%
O=C(NCC1(c2ccccc2)CCCC1)C(=O)NCC1(c2ccccc2)CCCC1	0.0%	12.2	-1.6	3.9%	2.3%	12.1%
CC1=C(C(=O)OC(C)C)C(c2cccc([N+](=O)[O-])c2)C(C(=O)OC2CN(C(c3ccccc3)c3ccccc3)C2)=C(N)N1 (centres undefined)	7.57µM*	·	·	-2.8%	·	·
Cc1cc(C)c(C#N)c(N2CCN(c3ccccc3F)CC2)n1	29.5%	-18.1	-0.9	11.7µM*	-2.2%	-4.6%
COCCN(C(=O)c1ccco1)c1nnc(-c2ccc(F)cc2)s1	45.7%	44.4	23.4*	283.7%	27.4%	?
Cc1ccc(-n2nc3ccc(N)cc3n2)c(C)c1	97.5%	·	17.0*	1.65µM*	-15.5%	-3.6%
O=C(NCCCN1CCOCC1)C(=O)NCC1OCCN1S(=O)(=O)c1ccc(Cl)cc1 (centres undefined)	·	·	·	·	13.0%	·
Cc1ccccc1OCCCC(=O)Nc1ccc(Br)cc1	10.3%	-10.2	14.1	17.4%	34.1%	?
CCCCN(C(=O)Cc1ccc(S(=O)(=O)N2CCOCC2)s1)c1c(N)n(CC(C)C)c(=O)[nH]c1=O	-29.3%	·	·	-0.5%	-9.1%	-0.1%
CCN(CC)CCC(c1cc(OC)c(OC)c(OC)c1)c1c(OC)cc(OC)c2c(C)cc(=O)oc12 (centres undefined)	9.28µM*	22.0	-7.0	?	-2.3%	7.4%
Cc1cc(Cl)ccc1OC(C)C(=O)Nc1cnn(CCCC(=O)O)c1 (centres undefined)	39.5%	1.9	-2.0	3.7%	-6.8%	20.2%
O=C(COc1ccc(C(=O)c2ccccc2)cc1)Nc1cccnc1	-5.5%	-6.3	11.1	?	-15.1%	6.31µM*
O=C(NCc1ccc(F)cc1)C(c1ccco1)N(C(=O)c1csnn1)C1CC1 (centres undefined)	3.6%	0.2	-2.3	18.8%	-2.5%	-2.2%
O=C(c1ccco1)N(CCCN1CCOCC1)c1nc(-c2ccc(F)cc2)cs1	?	4.7	2.6	-6.2%	-22.1%	11.2µM*
O=[N+]([O-])c1cc2c(cc1/C=N/n1c(-c3ccccc3)n[nH]c1=S)OCO2	0.0%	55.0*	43.1*	5.6%	47.9%	-2.2%
CN(Cc1nc(Cc2ccccc2F)no1)Cc1cccc2ncccc12	?	-29.6	4.7	-17.8%	2.4%	11.2µM*
CCOc1ccc(NC2=CC(=O)CCC2)cc1	-9.8%[0.00184 µM]	15.1	8.1	164.3%	0.0%	?
CC(C)Cn1c(=O)c2ccccc2n2c(CCC(=O)NCC3CCCO3)nnc12 (centres undefined)	-16.5%	25.7	6.1	70.3%	20.2%	-11.4%
C=CCNc1nc(-c2cccc(OC)c2O)nc2ccccc12	?	31.9	-3.3	?	-11.0%	15.8µM*
Cc1onc(C(=O)NCCc2ccccc2)c1[N+](=O)[O-]	13.8%[0.00184 µM]	48.1	13.5	22.3%	14.7%	15.0%
N#CN(CC(N)=O)c1nc(N2CCCCC2)nc(N2CCCCC2)n1	?	-17.2	-3.4	-8.0%	-2.1%	10µM*
CN(CCC#N)C(=O)COC(=O)c1cccnc1Nc1ccccc1F	-10.5%	21.5	15.9*	25.5%	2.3%	3.2%
SMILES	Pf growth 48h	Shiga toxin inh	Cycloheximide cs	Pf growth 96h	AMA1-RON2 inh	HCV inh
O=C(N/N=C/c1cc2ccccc2nc1Cl)[C@H]1C[C@@H]1c1ccccc1	2.62µM*	-16.1	-2.1	1.65µM*	-7.1%[2.32 µM]	?
Nc1cc(-c2ccc(Cl)cc2)nn1S(=O)(=O)c1cccc2nsnc12	·	-12.7	-5.8	?	-25.8%	?
CCOC(=O)N1CCN(C(=O)C2CCCN(Cc3nc(-c4ccc(Cl)cc4)oc3C)C2)CC1 (centres undefined)	·	-1.1	-3.7	10.4µM*	11.2%	1.41µM*
COCCN(C(=O)COC(=O)CC1CCCCC1)c1c(N)n(Cc2ccccc2)c(=O)[nH]c1=O	?	12.7	-2.1	?	0.0%	9.8%
Cc1cccc(C)c1OCc1cc(C(=O)N2CCC[C@H]2C(N)=O)no1	2.1%	25.3	13.5	-0.3%	5.3%	·
CC(=O)c1c(C)[nH]c(C(=O)OCC(=O)Nc2cc(S(=O)(=O)N3CCCC3)ccc2Cl)c1C	-22.2%	-5.6	1.4	24.5%	-21.7%	1.41µM*
COC(=O)c1c(C)noc1-c1snnc1C	-4.1%	-16.8	-1.8	30.7%	5.8%	24.9%
Cc1cc(C)nc(SCc2nnc(SCC(=O)O)n2-c2ccccc2)n1	2.0%	32.6	-0.9	0.0%	-8.5%	-26.5%
CN(c1ccccc1)S(=O)(=O)c1ccc(C(=O)NCC(c2ccco2)N2CCCCC2)cc1 (centres undefined)	?	·	·	7.38µM*	0.4%	?
COC(=O)c1ccc(NC(=O)c2cccc(Cl)c2)o1	51.6%	58.3*	24.2*	56.1%	-7.7%	-9.8%
CCOC(=O)c1c(NC(=O)COC(=O)CCNS(=O)(=O)c2ccccc2)sc(C(=O)NC)c1C	·	·	·	·	40.8%[11.6 µM]	-18.6%
CN(C)c1nc(N)ncc1-c1ccc(Oc2ccccc2)cc1	?	18.2	-1.6	?	-2.8%	-7.4%
CC(=O)Nc1ccc(S(=O)(=O)N[C@@H](C)C(=O)OCc2ccc(Cl)cc2)cc1	4.3%	-12.5	0.6	24.0%	-15.9%	8.8%
O=C(Nc1ccc(Cl)cc1C(=O)c1ccccn1)c1ccccc1	·	·	·	·	-10.6%	·
O=C1NC(=S)N/C1=C/c1cccc([N+](=O)[O-])c1O	?	-9.3	7.3	1.85µM*	9.4%	-1.5%
Cc1cccc(CN2CCN(C(=O)Cc3ccccc3)CC2)c1	?	24.2	5.9	?	-20.4%	1.9%
